Measured values: PubChem BioAssay
Activity calls are given as the source filed them.

What was measured:
[1] = small molecules captured by biotinylated probe aFSTL3 – biochemical, small-molecule microarray, fluorescence 635/667, stem cell growth factor project, primary screen (AID 1064); conditions: higher = more signal;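 further: measures binding of the biotinylated anti-FSTL3 antibody to printed compounds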
[2] = binders from COS7 lysate, DM2A8 probe, primary screen, torsin A project, cell lysate, small-molecule microarray, fluorescence 635/667 (AID 1065); conditions: higher = more signal, COS7 lysate expressing mutant human TOR1A
[3] = small molecules captured by biotinylated probe aFGF2 – biochemical, small-molecule microarray, fluorescence 635/667, stem cell growth factor project, primary screen (AID 1067); conditions: higher = more signal;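 further: measures binding of biotinylated aFGF2 protein to printed compounds on slides; z-score merges feature fluorescence and signal-to-noise across triplicate slides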
[4] = small molecules captured by biotinylated probe aFGF10 – biochemical, small-molecule microarray, fluorescence 635/667, stem cell growth factor project, primary screen (AID 1071); conditions: higher = more signal;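 further: score merges 667 nm spot intensity and signal to noise from triplicate slides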
[5] = target: Neurogenic locus notch homolog protein 2 (Homo sapiens) (UniProt Q04721); assay: small molecules binding Notch2 protein – biochemical, small-molecule microarray, 635 nm fluorescence, stem cell growth factors, primary screen (AID 1073); conditions: higher = more signal
[6] = target: Pro-neuregulin-1, membrane-bound isoform (Homo sapiens) (UniProt Q02297); assay: small molecules binding neuregulin-1 protein – biochemical, small-molecule microarray, fluorescence 635/667, psychiatric disease protein project, primary screen (AID 1075); conditions: NRG1 binding, 635 nm fluorescence, higher = more signal;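 further: score combines 667 nm spot fluorescence with signal to noise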
[7] = system: Neuregulin-1 EGF-like domain; assay: small molecules binding NRG1 EGF domain – biochemical, small-molecule microarray, 635 nm fluorescence, primary screen (AID 1081); conditions: higher = more signal;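 further: binding of the protein to compounds printed on small-molecule microarray slides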
[8] = FRG1 expression reporter modulators in myotubes – cell-based, C2C12 myotubes, firefly/Renilla luciferase, luminescence, FRG1 inhibition for FSHD, primary screen (AID 1084); conditions: FRG1 promoter luciferase, higher = more signal, called active from +8 up or from −8 down
[9] = small molecules captured by biotinylated probe aFST – biochemical, small-molecule microarray, fluorescence 635/667, stem cell growth factor project, primary screen (AID 1086); conditions: higher = more signal;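 further: score merges 667 nm fluorescence with signal-to-noise of each printed compound spot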
[10] = binders of probe aHhip on microarray, primary screen, stem cell growth factor project, biochemical, small-molecule microarray, fluorescence 635/667 (AID 1087); conditions: higher = more signal;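 further: score merges spot fluorescence at 667nm with spot signal to noise ratio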

Chain of Neurogenic locus notch homolog protein 2 (Homo sapiens) (Q04721 whole entry, looked up, canonical isoform): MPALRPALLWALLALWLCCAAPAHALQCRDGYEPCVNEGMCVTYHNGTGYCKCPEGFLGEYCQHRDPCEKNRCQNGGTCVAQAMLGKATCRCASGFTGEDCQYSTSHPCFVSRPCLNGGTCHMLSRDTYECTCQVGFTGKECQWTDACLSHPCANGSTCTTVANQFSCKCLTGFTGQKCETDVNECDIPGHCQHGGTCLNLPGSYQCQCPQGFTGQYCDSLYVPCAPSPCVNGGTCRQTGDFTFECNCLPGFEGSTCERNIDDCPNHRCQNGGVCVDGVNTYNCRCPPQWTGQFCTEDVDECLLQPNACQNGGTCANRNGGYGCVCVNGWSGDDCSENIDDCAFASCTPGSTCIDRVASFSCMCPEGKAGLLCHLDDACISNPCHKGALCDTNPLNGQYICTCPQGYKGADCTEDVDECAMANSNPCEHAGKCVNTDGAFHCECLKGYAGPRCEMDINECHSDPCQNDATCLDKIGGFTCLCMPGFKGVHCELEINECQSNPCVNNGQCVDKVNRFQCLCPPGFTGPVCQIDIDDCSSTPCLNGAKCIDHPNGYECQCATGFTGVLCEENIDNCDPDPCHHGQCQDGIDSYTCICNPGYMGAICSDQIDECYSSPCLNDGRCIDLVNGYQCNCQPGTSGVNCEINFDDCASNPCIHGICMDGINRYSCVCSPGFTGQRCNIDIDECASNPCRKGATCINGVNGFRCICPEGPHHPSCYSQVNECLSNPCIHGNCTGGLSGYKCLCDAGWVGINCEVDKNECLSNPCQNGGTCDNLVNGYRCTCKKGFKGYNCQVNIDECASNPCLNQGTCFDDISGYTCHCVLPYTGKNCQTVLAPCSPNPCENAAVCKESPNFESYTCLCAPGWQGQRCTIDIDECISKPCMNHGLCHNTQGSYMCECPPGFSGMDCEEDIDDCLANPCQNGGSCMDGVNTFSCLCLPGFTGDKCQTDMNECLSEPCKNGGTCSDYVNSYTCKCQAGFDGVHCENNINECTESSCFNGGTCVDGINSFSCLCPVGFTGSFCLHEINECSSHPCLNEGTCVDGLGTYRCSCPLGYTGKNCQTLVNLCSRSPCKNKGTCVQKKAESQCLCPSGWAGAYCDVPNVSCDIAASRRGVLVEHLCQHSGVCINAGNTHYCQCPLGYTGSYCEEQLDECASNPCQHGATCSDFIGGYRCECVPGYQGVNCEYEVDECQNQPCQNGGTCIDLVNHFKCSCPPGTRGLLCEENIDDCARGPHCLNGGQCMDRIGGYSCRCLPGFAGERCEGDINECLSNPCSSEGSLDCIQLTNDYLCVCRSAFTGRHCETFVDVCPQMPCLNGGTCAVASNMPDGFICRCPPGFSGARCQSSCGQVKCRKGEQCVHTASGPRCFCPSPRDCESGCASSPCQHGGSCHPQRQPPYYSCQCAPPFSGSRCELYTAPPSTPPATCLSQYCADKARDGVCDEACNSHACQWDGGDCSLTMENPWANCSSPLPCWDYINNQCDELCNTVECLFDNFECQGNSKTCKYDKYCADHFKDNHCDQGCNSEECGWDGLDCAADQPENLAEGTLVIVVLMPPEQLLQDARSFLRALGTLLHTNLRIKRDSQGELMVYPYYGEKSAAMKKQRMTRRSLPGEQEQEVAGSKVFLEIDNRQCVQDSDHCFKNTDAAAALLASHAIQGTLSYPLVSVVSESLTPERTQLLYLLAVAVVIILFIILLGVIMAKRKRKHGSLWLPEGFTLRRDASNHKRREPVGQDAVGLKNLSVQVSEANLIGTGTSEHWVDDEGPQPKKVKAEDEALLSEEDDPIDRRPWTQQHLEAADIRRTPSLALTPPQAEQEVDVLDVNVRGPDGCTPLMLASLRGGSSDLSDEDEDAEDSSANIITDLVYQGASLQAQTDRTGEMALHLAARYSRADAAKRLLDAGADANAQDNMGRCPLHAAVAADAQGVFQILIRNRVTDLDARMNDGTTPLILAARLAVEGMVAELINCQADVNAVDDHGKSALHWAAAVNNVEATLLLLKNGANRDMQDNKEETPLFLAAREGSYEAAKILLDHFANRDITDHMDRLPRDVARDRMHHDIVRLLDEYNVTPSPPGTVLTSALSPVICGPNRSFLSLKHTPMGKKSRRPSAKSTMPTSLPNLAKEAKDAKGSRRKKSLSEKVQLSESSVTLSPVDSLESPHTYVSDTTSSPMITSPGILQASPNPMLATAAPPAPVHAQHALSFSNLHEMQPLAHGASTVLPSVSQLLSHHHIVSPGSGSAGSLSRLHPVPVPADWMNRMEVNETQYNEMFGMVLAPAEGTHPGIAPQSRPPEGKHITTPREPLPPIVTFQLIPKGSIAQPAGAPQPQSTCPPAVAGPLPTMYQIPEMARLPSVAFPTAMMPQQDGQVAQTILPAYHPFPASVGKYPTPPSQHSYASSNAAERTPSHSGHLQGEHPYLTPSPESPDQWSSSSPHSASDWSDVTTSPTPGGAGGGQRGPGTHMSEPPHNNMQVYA
Chain of Pro-neuregulin-1, membrane-bound isoform (Homo sapiens) (Q02297 whole entry, looked up, the tested form may be a part, canonical isoform): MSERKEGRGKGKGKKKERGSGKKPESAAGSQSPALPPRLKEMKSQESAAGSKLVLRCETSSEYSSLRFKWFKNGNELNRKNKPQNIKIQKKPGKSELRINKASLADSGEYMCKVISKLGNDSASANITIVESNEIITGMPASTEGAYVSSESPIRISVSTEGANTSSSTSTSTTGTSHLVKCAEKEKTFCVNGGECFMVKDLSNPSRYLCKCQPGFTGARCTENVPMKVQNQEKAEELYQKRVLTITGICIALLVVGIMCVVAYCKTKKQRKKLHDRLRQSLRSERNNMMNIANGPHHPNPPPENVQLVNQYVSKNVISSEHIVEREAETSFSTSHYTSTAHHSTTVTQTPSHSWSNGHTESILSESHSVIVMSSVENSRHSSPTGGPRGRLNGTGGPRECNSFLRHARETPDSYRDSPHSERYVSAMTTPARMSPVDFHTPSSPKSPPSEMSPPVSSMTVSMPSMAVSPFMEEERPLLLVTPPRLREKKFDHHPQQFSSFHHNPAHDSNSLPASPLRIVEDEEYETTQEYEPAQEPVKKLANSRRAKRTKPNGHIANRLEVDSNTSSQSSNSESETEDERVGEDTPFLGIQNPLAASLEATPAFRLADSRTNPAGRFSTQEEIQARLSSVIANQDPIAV

Compound	composite z-score [1]	composite z-score [2]	composite z-score [3]	composite z-score [4]	composite z-score [5]	composite z-score [6]	composite z-score [7]	z-score [8]	composite z-score [9]	composite z-score [10]
O=C(NN=C1C[C@@H](O)[C@@H](O)[C@@H]2[C@@H]3C(=O)N(c4ccc(F)cc4F)C(=O)[C@@H]3CC[C@H]12)OCc1ccccc1	0.0775	1.04	-0.152	-0.0134	0.194	1.47	-0.0123	-0.823 (inactive)	0.991	0.0854
CC(=O)OC[C@H]1O[C@@H](ON=C(C)C)[C@H](OC(C)=O)[C@@H](OC(C)=O)[C@@H]1OC(C)=O	-0.133	1.57	-0.194	-0.526	-0.105	-1.53	-1.47	0.212 (inactive)	0.298	-0.283
CCN1C(=O)[C@H]2[C@H]3[C@H](O)[C@H](O)CC(=NO[C@@H](C)c4cc(-c5c(C)cc(C)cc5C)no4)[C@@H]3CC[C@H]2C1=O	-0.558	1.13	-0.0243	0.624	0.817	1.08	1.04	0.998 (inactive)	0.544	-0.225
CC(C)=NOC(C)CN1CCCCc2nc(C)c(C)cc21 (stereo not given)	-0.216	0.927	-0.0858	0.0948	-0.134	0.152	0.093	0.265 (inactive)	0.142	0.0695
O=C1C[C@@H](O)[C@@H](O)[C@@H]2[C@@H]3C(=O)N(C4CCCCC4)C(=O)[C@@H]3CC[C@@H]12	-0.371	0.159	-0.0113	0.394	0.334	1.05	0.546	0.129 (inactive)	0.0535	-0.0237
CCc1cc2c(nc1CC)CCN(CCC(C)=NOC(C)CN1CCCCc3nc(C)c(C)cc31)C2 (stereo not given)	-0.154	1.24	-0.073	0.541	1.11	0.946	1.07	0.795 (inactive)	0.544	-0.174
CCCNC(=O)OC[C@H]1O[C@H](CCON=C2C[C@@H](O)[C@@H](O)[C@@H]3[C@@H]4C(=O)N(CC)C(=O)[C@@H]4CC[C@@H]23)C=C[C@@H]1Oc1ccc(OC)cc1	-0.465	0.142	-0.0165	0.64	0.705	0.628	0.898	0.36 (inactive)	0.46	-0.0645
COC(=O)[C@H](C)NC(=O)CCC1CC(OC(=O)NCc2cccc3ccccc23)CC2(CCCC(COC(=O)NCc3cccc(C(F)(F)F)c3)O2)O1 (stereo not given in full)	-0.428	0.182	-0.0316	0.762	1.17	1.09	1.01	-0.374 (inactive)	0.657	-0.271
CO[C@@H]1COC(=O)[C@H](COCc2ccccc2)NC(=O)CC=C[C@@H](C)[C@H](OC)COC(=O)[C@@H](C)NC(=O)CC=C[C@H]1C	-0.459	1.36	-0.191	-0.632	-0.45	-0.637	-0.826	0.696 (inactive)	-0.0711	0.0139
COC(=O)[C@@H]1CC[C@H](C)[C@@H](c2ccc(Br)cc2)N1	1.1	-0.288	0.0499	0.169	-0.208	0.153	-0.201	-0.382 (inactive)	-0.155	0.842
CC(CCN1CCCc2nc(C)c(C)cc21)=NOC[C@@H](O)COCc1ccco1	2.02	3.09	0.529	0.0131	0.164	-0.0146	0.919	1.05 (inactive)	2.79	3.19
CC[C@@H](c1ccccc1)n1c(=O)n2n(c1=O)[C@H]1[C@H](O)[C@@H]3O[C@@H]3C(=NOCc3ccccc3)[C@H]1CC2	0.83	0.374	-0.172	0.0913	0.57	0.834	0.504	2.67 (inactive)	-0.0575	-0.13
O=C1C2=CC[C@H]3C(=O)N(C[C@@H]4CCCO4)C(=O)[C@H]3[C@H]2[C@H](O)[C@@H]2O[C@H]12	-0.275	0.191	-0.0878	0.111	-0.0143	-0.209	0.75	-1.42 (inactive)	-0.258	-0.145
CC(C)=NO[C@H](C)c1cn([C@@H]2COC[C@H]2O)nn1	-0.517	-0.276	-0.163	0.517	0.712	0.0493	0.305	-0.807 (inactive)	0.362	-0.0618
CCN1C(=O)[C@H]2[C@H]3[C@H](O)[C@H](O)CC(=NO[C@H](C)c4cn([C@H](CO)Cc5ccccc5)nn4)[C@@H]3CC[C@H]2C1=O	-0.907	0.0378	-0.116	1.08	1.01	0.782	0.934	0.804 (inactive)	0.606	-0.344
O=C1[C@H]2[C@H]3[C@H](O)[C@H](O)CC(=NO[C@@H]4O[C@H](CO)[C@@H](O)[C@H](O)[C@H]4O)[C@@H]3CC[C@H]2C(=O)N1C1CCCCC1	-0.599	-0.0085	-0.0924	0.233	0.598	0.132	0.0698	-0.637 (inactive)	0.296	-0.0645
CC(C)=NOC[C@@H](O)[C@H]1O[C@@H]2OC(C)(C)O[C@@H]2[C@H]1O	-0.732	0.97	0.197	0.502	1.09	0.233	0.457	-0.476 (inactive)	0.548	-0.191

Compound	composite z-score [1]	composite z-score [2]	composite z-score [3]	composite z-score [4]	composite z-score [5]	composite z-score [6]	composite z-score [7]	z-score [8]	composite z-score [9]	composite z-score [10]
CCCCOC(OCCCC)C(O)CSc1ccc2ccccc2c1 (stereo not given)	-0.283	0.61	-0.0599	0.291	0.525	-0.213	0.461	-1.52 (inactive)	0.105	0.157
CCOC(=O)[C@H](Cc1ccccc1)NC(=O)CCC1CC(OC(=O)NCc2cccc3ccccc23)CC2(CCCC(COC(=O)NCCc3ccc(Cl)cc3)O2)O1 (stereo not given in full)	-0.487	0.0381	-0.205	0.13	0.597	0.108	0.966	0.903 (inactive)	-0.0328	-0.0645
COC(OC)[C@@H](C)[C@H](OC)[C@@H](C)[C@H](OC)c1ccccc1	-0.405	0.594	-0.138	0.238	-0.0257	-0.445	-0.561	-0.406 (inactive)	-0.0188	-0.0645
COCOc1ccc(Br)cc1C(=O)C=Cc1ccc2c(c1)OCO2	-0.289	0.738	-0.0878	0.313	0.315	-0.302	-0.645	-2.06 (inactive)	0.13	-0.226
CC(=O)OC[C@H]1O[C@@H](ON=C2[C@H]3CCn4c(=O)n(-c5ccccc5)c(=O)n4[C@H]3[C@H](O)[C@@H]3O[C@H]23)[C@H](OC(C)=O)[C@@H](OC(C)=O)[C@@H]1OC(C)=O	-0.512	0.617	-0.0787	0.582	0.396	0.471	0.711	0.295 (inactive)	0.259	-0.0024
CCOC(=O)[C@H](Cc1ccccc1)NC(=O)CCC1CC(OC(=O)NCc2cccc3ccccc23)CC2(CCCC(COC(=O)NCC3CCCCC3)O2)O1 (stereo not given in full)	-0.421	0.979	-0.154	0.183	0.595	0.619	0.994	0.0184 (inactive)	0.253	0.102
CCOC(=O)[C@H](CC(C)C)NC(=O)CCC1CC(OC(=O)NCCc2ccc(F)cc2)CC2(CCCC(COC(=O)NCc3cccc4ccccc34)O2)O1 (stereo not given in full)	-0.249	0.685	-0.195	0.162	0.401	0.0303	0.76	1.95 (inactive)	0.748	-0.134
C=CC[C@@H]1C=C[C@H](Oc2ccc(C)cc2)[C@@H](COC(=O)NCc2cccc3ccccc23)O1	-0.406	0.012	-0.144	0.655	-0.141	0.528	0.724	-0.446 (inactive)	-0.174	-0.251
CC=CC1=C(CO)[C@H](O)[C@H]2O[C@H]2[C@@H]1O	-0.267	0.112	-0.0425	0.192	0.486	-0.356	0.592	0.746 (inactive)	0.133	0.154
C[C@@H]1CC[C@H]2C(=O)OC(Cc3ccccc3)CN2[C@H]1c1ccc(Br)cc1 (stereo not given in full)	-0.438	-0.441	-0.156	0.578	-0.125	0.485	1.01	-0.156 (inactive)	-0.103	0.0373
CC(=O)OC[C@H]1O[C@H](CC=NOC[C@@H](O)[C@H]2O[C@@H]3OC(C)(C)O[C@@H]3[C@H]2O)C=C[C@@H]1OC(C)=O	-0.373	-0.487	0.138	0.416	1.04	0.758	1.13	-0.008 (inactive)	0.265	-0.0844
C[C@H]1CC[C@H]2C(=O)N[C@H](Cc3ccccc3)C(=O)N2[C@@H]1c1ccccc1	-0.335	0.524	-0.0893	0.412	0.301	-0.717	0.366	1.33 (inactive)	0.0175	-0.13
CC(C)=CCCC(C)=CCON=C1[C@H]2CCn3c(=O)n(-c4ccccc4)c(=O)n3[C@H]2[C@H](O)[C@@H]2O[C@H]12	-0.279	0.207	0.0243	0.0859	0.934	0.634	0.994	-1.52 (inactive)	0.516	-0.0645
CC(C)(C)N1C(=O)[C@H]2[C@H]3[C@H](O)[C@H](O)CC(=NNC(=O)OCc4ccccc4)[C@@H]3CC[C@H]2C1=O	-0.387	0.376	-0.136	0.64	0.447	-0.0123	0.254	0.674 (inactive)	0.278	-0.161
CCC1=NOC(CCC2CC(OC(=O)NCc3cccc4c3OCO4)CC3(CCCC(COC(=O)NCCc4ccc(Cl)cc4)O3)O2)C1 (stereo not given)	-0.281	0.0253	0.0388	0.88	0.0241	1.44	1.12	1.24 (inactive)	-0.0353	-0.0994
COC(=O)C(C(=O)OC)C1CCCC(=O)C1 (stereo not given)	-0.414	1.45	-0.0611	0.353	0.329	-0.146	-0.127	0.335 (inactive)	0.406	-0.264
CC(C)CON=C1C[C@@H](O)[C@@H](O)[C@@H]2[C@@H]3C(=O)N(c4ccc(F)cc4F)C(=O)[C@@H]3CC[C@@H]12	-0.527	0.118	-0.0502	0.345	0.429	0.984	0.557	0.581 (inactive)	0.283	-0.0994
